# Data as given in paper PMC5540273 (PLoS ONE, 2017).
# Like-named read-outs stand apart in the source and are kept apart here.
# Key:
# Conditions in all cases: n = 1
# BMPR1A = system: BMPR1A
# BMPR1B = system: BMPR1B
# BMPR2 = system: BMPR2
# BMX = system: BMX
# BRAF = system: BRAF
# BRK = system: T1, BRK
# T1 construct: gene PTK6
# BRSK1 = system: BRSK1
# BRSK2 = system: BRSK2
# BTK = system: BTK
# BUB1 = system: BUB1
# [1] = concentration: 1 μM, replicates: in singlicate
# 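Further: KINOMEscan kinase panel screen.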
Compound,%Inh (BMPR1A; 1 µM) [%],%Inh (BMPR1B; 1 µM) [%],%Inh (BMPR2; 1 µM) [%],%Inh (BMX; 1 µM) [%],%Inh (BRAF; 1 µM) [%],%Inh (BRK; 1 µM) [%],%Inh (BRSK1; 1 µM) [%],%Inh (BRSK2; 1 µM) [%],%Inh (BTK; 1 µM) [%],%Inh (BUB1; 1 µM) [%],%Inh (BMPR1A; [1]) [%],%Inh (BMPR1B; [1]) [%],%Inh (BMPR2; [1]) [%],%Inh (BMX; [1]) [%],%Inh (BRAF; [1]) [%],%Inh (BRK; [1]) [%],%Inh (BRSK1; [1]) [%],%Inh (BRSK2; [1]) [%],%Inh (BTK; [1]) [%],%Inh (BUB1; [1]) [%]
Cc1ccc(NC(=O)Nc2cccc(C(F)(F)F)c2)cc1 [GSK955403],94.6,0,1,0,0,0,0,0,0,0,–,–,–,–,–,–,–,–,–,–
Cc1nnc(-c2ccc3occ(-c4ccc(S(C)=O)cc4)c3c2)[nH]1 (stereo not drawn),–,–,–,–,–,–,–,–,–,–,11,37,26,0,2,0,38,0,0,26
O=C(Nc1n[nH]c2cc(-c3cccc(F)c3F)ccc12)C1CC1 [SB-733894],–,–,–,–,–,–,–,–,–,–,31,31,52,0,0,0,54,58,0,0
CCn1c(-c2ccccn2)nc2cnccc21 [SB-736398],–,–,–,–,–,–,–,–,–,–,0,0,21,77,11,14,100,0,7,40
Cc1ccccc1-n1cnc2c(N)ncnc21 [SKF-97510],–,–,–,–,–,–,–,–,–,–,0,0,0,12,0,5,0,0,0,0
COc1ccc(Nc2nccc(-c3cccc(NC(=O)c4cc5cc(F)ccc5[nH]4)c3)n2)cc1 [GSK1229782],–,–,–,–,–,–,–,–,–,–,10,0,15,16,0,22,4,12,31,64
Cc1cccc(-c2nc(Nc3ccncc3)c3ccccc3n2)n1 [GW855857],–,–,–,–,–,–,–,–,–,–,0,29,0,6,0,13,0,11,0,0
CN(C)CCN(C)C(=O)c1cc(-c2ccncc2)c(-c2ccc(Cl)c(O)c2)o1.Cl.Cl [SB-710397],–,–,–,–,–,–,–,–,–,–,0,0,31,0,94.5,29,2,0,10,95.2
CS(=O)(=O)c1ccc(-c2c(-c3ncn[nH]3)sc(N3CCOCC3)c2C#N)cc1,–,–,–,–,–,–,–,–,–,–,17,4,12,0,12,0,100,32,0,29
Cl.O=C(Nc1cccc(-c2nn3ncccc3c2-c2ccnc(Nc3cccnc3)n2)c1)c1c(F)cccc1F [GSK312879],–,–,–,–,–,–,–,–,–,–,0,0,0,24,91.6,21,8,0,0,7
CCCc1ccc(S(=O)(=O)NC2CCN(c3ccnc(Nc4ccc(F)cc4)n3)C2)cc1 (stereo not drawn) [GSK1379715],–,–,–,–,–,–,–,–,–,–,0,0,0,2,0,0,0,0,0,29
Fc1cccc(COc2nnc(-c3ccc4c(c3)CCO4)o2)c1,–,–,–,–,–,–,–,–,–,–,0,6,18,0,0,0,0,6,17,20
CC1=C(C(=O)Nc2cc3cn[nH]c3cc2F)C(c2ccc(C(F)(F)F)cc2)CC(=O)N1 (stereo not drawn) [GSK429286],–,–,–,–,–,–,–,–,–,–,0,0,6,4,7,20,5,0,0,18
Cl.c1ccc(-c2n[nH]cc2-c2ccnc(-c3ccc(CN4CCOCC4)cc3)c2)nc1 [GW776245],–,–,–,–,–,–,–,–,–,–,0,52,0,13,16,0,0,21,0,0
Cc1ccc(-c2cc(-c3c[nH]nc3-c3ccccn3)ccn2)cc1 [GW684088],–,–,–,–,–,–,–,–,–,–,0,18,0,36,0,3,0,0,51,40
CC(=O)Nc1nc2cnc(Nc3cc(NC(=O)c4cccc(CCC#N)c4)ccc3C)nc2s1,–,–,–,–,–,–,–,–,–,–,0,0,16,7,97.7,0,0,11,32,14
Fc1cc(Cl)ccc1Nc1ccnc2cc(I)ccc12 [GW551191],–,–,–,–,–,–,–,–,–,–,0,0,8,0,12,19,2,0,0,54
COc1ccc(CNC(=O)NC2CCN(c3ccnc(Nc4cc(OC)c(OC)c(OC)c4)n3)C2)cc1 (stereo not drawn) [GSK1379748],–,–,–,–,–,–,–,–,–,–,1,0,0,21,0,3,0,0,32,32

Compound,%Inh (BMPR1A; 1 µM) [%],%Inh (BMPR1B; 1 µM) [%],%Inh (BMPR2; 1 µM) [%],%Inh (BMX; 1 µM) [%],%Inh (BRAF; 1 µM) [%],%Inh (BRK; 1 µM) [%],%Inh (BRSK1; 1 µM) [%],%Inh (BRSK2; 1 µM) [%],%Inh (BTK; 1 µM) [%],%Inh (BUB1; 1 µM) [%],%Inh (BMPR1A; [1]) [%],%Inh (BMPR1B; [1]) [%],%Inh (BMPR2; [1]) [%],%Inh (BMX; [1]) [%],%Inh (BRAF; [1]) [%],%Inh (BRK; [1]) [%],%Inh (BRSK1; [1]) [%],%Inh (BRSK2; [1]) [%],%Inh (BTK; [1]) [%],%Inh (BUB1; [1]) [%]
CN1C(=O)C(Nc2ccc(Cl)c(C(=O)O)c2)=C(c2ccc(Cl)cc2)C1=O [SB-404290],–,–,–,–,–,–,–,–,–,–,4,0,25,0,0,0,0,0,0,0
COc1cc2nccc(Nc3ccc(NC(=O)c4ccc(C)cc4)c(O)c3)c2cc1OC.Cl [GW440132],–,–,–,–,–,–,–,–,–,–,1,0,0,22,0,36,0,3,32,31
O=S(=O)(c1ccc(-c2ccnc3[nH]ccc23)cc1)N1CCCC1 [GSK846226],–,–,–,–,–,–,–,–,–,–,0,0,24,10,0,0,0,0,0,0
Cc1cccc(-c2nc(C)cc(Nc3ccncc3)n2)n1 [GSK257997],–,–,–,–,–,–,–,–,–,–,14,0,2,27,0,2,0,0,0,9
Nc1ncnc2[nH]c(-c3ccccc3)nc12 [AH5015],–,–,–,–,–,–,–,–,–,–,0,0,0,20,6,16,1,0,1,38
COc1cc(Nc2nccc(N3CCC(NC(=O)Nc4cc(C)ccc4C)C3)n2)cc(OC)c1OC (stereo not drawn) [GSK1379762],–,–,–,–,–,–,–,–,–,–,0,0,0,35,7,13,0,0,0,26
Cc1c(Cn2ccn3c(=O)cc(N4CCOCC4)nc23)cccc1C(F)(F)F [GSK2289044],–,–,–,–,–,–,–,–,–,–,0,0,0,38,0,0,0,0,0,0
CS(=O)(=O)c1ccc(-c2nc3n(c2-c2ccncc2)CCC3)cc1 [SKF-105942],–,–,–,–,–,–,–,–,–,–,0,0,0,1,0,15,0,0,0,26
COc1ccc(Nc2nccc(NCCNC(=O)Nc3ccccc3F)n2)cc1 [GSK1379901],–,–,–,–,–,–,–,–,–,–,0,0,6,2,0,36,16,0,0,53
Cc1ccc(C(=O)Nc2ccc(Nc3ccnc4cc(-c5ccccn5)ccc34)cc2O)cc1.Cl [GW440146],–,–,–,–,–,–,–,–,–,–,0,0,0,14,0,29,0,0,46,54
CC(C)(C)c1ccc(C(=O)Nc2cn3cc(Cl)ccc3n2)cc1,–,–,–,–,–,–,–,–,–,–,0,3,0,0,9,0,0,0,0,0
Clc1cc(Cl)cc(Nc2ccnc(Nc3cc(Cl)cc(Cl)c3)n2)c1 [GSK175726],–,–,–,–,–,–,–,–,–,–,0,0,5,26,0,21,0,0,0,10
COc1cccc(NC(=O)NC2CCN(c3ccnc(Nc4ccc(F)cc4)n3)C2)c1 (stereo not drawn) [GSK1379721],–,–,–,–,–,–,–,–,–,–,0,0,7,0,0,0,0,0,0,10
COc1cc2ncnc(Nc3ccc4nc(-c5ccccc5)[nH]c4c3)c2cc1OC.Cl [GW282450],–,–,–,–,–,–,–,–,–,–,0,0,0,10,0,0,0,0,0,6
Cn1ccc2ncnc(Oc3ccc(Nc4nc5ccccc5[nH]4)cc3)c21,–,–,–,–,–,–,–,–,–,–,0,0,0,0,0,0,0,2,0,0
COc1cc2ncn(-c3cc(OCC4CCCO4)c(C(N)=O)s3)c2cc1OC (stereo not drawn) [GSK204607],–,–,–,–,–,–,–,–,–,–,0,0,24,19,0,18,15,7,0,32
Cc1ccc(NC(=O)Nc2cccc(Cl)c2)cc1-c1ccc(C(=O)Nc2ccncc2)cc1 [GSK1398468],–,–,–,–,–,–,–,–,–,–,0,0,0,0,67,13,100,9,0,53
Cc1csc(-c2nc(Nc3ccncc3)c3ccccc3n2)n1 [GW869640],–,–,–,–,–,–,–,–,–,–,6,42,36,14,10,8,0,15,0,72
